In the library only some 27% were active in any assay of this set; here they are far more common.
CYP2C19 inhib: blockers of cytochrome P450 2C19 activity – biochemical, luminescence, ADME assay, primary screen | 96,000 compounds, 21% hits | P33261 | inhibition, % at 5 µM | CYP2C19 Supersomes, luciferin-H EGE luminescence, 30 min;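 active = CYP2C19 inhibition above a set limit at 5 µM in the primary screen, cut at about 50% in these data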;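 also: plate controls were negative control wells for no effect and 2.5 mM tranylcypromine positive control for full effect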
CYP2C9 act: human CYP2C9 activators, primary screen, biochemical, luminescence; Cytochrome P450 2C9 (Homo sapiens), P11712; recombinant CYP2C9, luciferin-H conversion; active compounds read high; factor 1 = untreated enzyme, 0 = blocked; activation factor at 5 µM; 96,000 compounds, 1.4% hits;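 active = activation factor of 2 or more for CYP2C9 at a 5 µM dose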;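 also: 0 = sulfaphenazole-blocked wells and 1 = vehicle-only wells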
Target sequence (P11712 whole entry, looked up): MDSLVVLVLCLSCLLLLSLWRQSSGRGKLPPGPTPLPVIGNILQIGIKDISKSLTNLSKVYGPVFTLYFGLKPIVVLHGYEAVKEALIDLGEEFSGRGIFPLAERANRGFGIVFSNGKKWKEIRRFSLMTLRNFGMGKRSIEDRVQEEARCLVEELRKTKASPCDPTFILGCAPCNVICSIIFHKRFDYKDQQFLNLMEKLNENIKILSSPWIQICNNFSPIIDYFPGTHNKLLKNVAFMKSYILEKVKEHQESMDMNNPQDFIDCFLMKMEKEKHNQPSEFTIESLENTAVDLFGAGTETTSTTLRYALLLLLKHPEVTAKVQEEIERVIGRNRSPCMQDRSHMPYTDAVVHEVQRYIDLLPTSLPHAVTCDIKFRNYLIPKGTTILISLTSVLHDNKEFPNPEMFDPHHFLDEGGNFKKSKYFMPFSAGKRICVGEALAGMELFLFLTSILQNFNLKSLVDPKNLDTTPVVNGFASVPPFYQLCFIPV
Cav32 inh: Cav3.2 calcium influx blockers – cell-based, Fluo-4 calcium fluorescence, FDSS, MLSMR library, primary screen. Voltage-dependent T-type calcium channel subunit alpha-1H (Homo sapiens), O95180. Cav3.2-expressing cells; active compounds read low. B-score at 10 µM. 100,000 compounds, 4% hits;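 active = single-dose well whose peak fluorescence ratio is a statistical outlier from its plate by either plate-standardised score or position-corrected B-score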
CYP2C19 act: human CYP2C19 activators, primary screen, biochemical, luminescence | recombinant CYP2C19, luciferin-H EGE luminescence; active compounds read high; 0 = fully inhibited enzyme, 1 = untreated enzyme | 96,000 tested, under 10 active | AID 1025, 2008 | activation factor at 5 µM;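 active = activation factor of at least 2 at 5 µM in the primary screen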;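 also: 0 = wells with 2.5 mM tranylcypromine and 1 = vehicle-only wells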
CYP2C9 inh: blockers of cytochrome P450 2C9 activity – biochemical, luminescence, ADME assay, primary screen. 96,000 compounds, 20% hits. CYP2C9 Supersomes, luciferin-H conversion. inhibition, % at 5 µM;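 active = blocking of liver enzyme CYP2C9 beyond about 50% at 5 µM, limit read from the data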
* = called active by the depositor; x = not tested or not shown.

SMILES	CYP2C19 inhib	CYP2C9 act	Cav32 inh	CYP2C19 act	CYP2C9 inh
O=C(c1ccncc1)N1CCN(c2ccc(F)cc2)CC1	91*	0.7	0.76	0.1	31
CCCCCC(=O)Nc1cccc(C2=NOC3(C2)C[C@H](C(N)=O)N(C(=O)c2ccccc2C(=O)c2ccccc2)C3)c1 (stereo not given in full)	x	x	-2.8	x	x
Cc1onc(-c2ccccc2)c1C(=O)OCC(=O)c1ccccc1	69*	0.5	-2.4	0.3	54*
COc1ccc(N2CCC(CNC(=O)Nc3cccc(OC)c3)C2)cc1 (stereo not given)	40	0.2	-3.3	0.6	76*
O=C(Nc1ccc(Nc2ccccc2)cc1)c1ccc(Br)o1	29	0.5	x	0.7	51*
Cc1ccc(OCc2nnc(SCC(=O)NCc3ccco3)n2C)cc1	x	x	0.084	x	x
COc1ccc(NS(=O)(=O)c2cccs2)c(OC)c1	55*	1.7	x	0.5	-68
Cc1occc1-c1nnc(SCC(=O)c2ccc(Cl)cc2)n1C	85*	0.5	0.19	0.1	48
COc1ccc(S(=O)(=O)N(CC(=O)NC2CC2)C2CCCCC2)cc1Cl	59*	0.3	-0.6	0.4	72*
Cc1cc(NC(=O)Cn2nnc3sc4c(c3c2=O)CCC(C(C)(C)C)C4)no1 (stereo not given)	32	0.4	-7.3*	0.7	57*
CC(C)Oc1ccc(CNCC2(O)CCOC(C)(C)C2)cc1 (stereo not given)	x	x	0.41	x	x
CCC1(C)Cc2c(sc3nnn(CC(=O)Nc4ccccc4)c(=O)c23)CO1 (stereo not given)	89*	0.3	-0.36	0.1	68*
CC(=O)C1=C(C)NC(SCC(N)=O)=C(C#N)C1c1cccs1 (stereo not given)	1	1	-0.12	1	3
CCC1(C)Cc2c(sc3nc(SCC(=O)O)[nH]c(=O)c23)CO1 (stereo not given)	10	1	0.72	0.9	-2
CCOC(=O)C1=NN(c2ccccc2)C2(S1)SC(C(C)=O)=C(C)N2c1ccccc1 (stereo not given)	-20	0.6	-4.8*	1.2	44
NC(=O)COc1ccc(NC(=O)OCc2ccccc2)cc1	19	0.9	0.036	0.8	7
O=c1cc(-c2ccccc2)[nH]n1-c1nc2ccccc2[nH]1	5	0.4	-5.6*	0.9	56*
O=C(NNC(=O)c1ccccc1-n1cccc1)c1ccc(Cl)cc1	-1	1.8	-0.14	1	-78
CSc1nnc(NC(=O)c2cc3ccccc3oc2=O)s1	2	0.9	0.25	1	5
Cc1cc(C)n2nc(SCC(=O)c3ccccc3)nc2n1	59*	0.7	0.21	0.4	29
O=C(NCCN1CCN(c2ccccc2)CC1)C1CCCN(S(=O)(=O)c2cnc[nH]2)C1 (stereo not given)	12	0.8	0.17	0.9	19
CCC(=O)Nc1ccc2nc(C)n(CC(=O)Nc3ccccc3)c(=O)c2c1	28	0.4	0.36	0.7	58*
O=C(N/N=C\c1ccc(Cl)cc1)c1sccc1-n1cccc1	20	1	-0.9	0.8	4
CCN(CCC(=O)O)c1ccccc1	0	1.1	0.45	1	-9
O=C(NCc1cccs1)C1CCCN(S(=O)(=O)c2ccc(Br)s2)C1 (stereo not given)	-3	1.3	-0.0071	1	-31
SMILES	CYP2C19 inhib	CYP2C9 act	Cav32 inh	CYP2C19 act	CYP2C9 inh
CC1CCCCN1S(=O)(=O)c1ccc2c(c1)oc(=O)n2CC(=O)O (stereo not given)	10	0.8	x	0.9	22
CCN(CC)S(=O)(=O)c1ccc(C(=O)NCCCN=C2NS(=O)(=O)c3ccccc32)cc1	x	x	-0.67	x	x
O=c1sc2ccccc2n1COc1ccccc1	89*	0.4	x	0.1	59*
CCOC(=O)C1=C(C)N=C(SC)N(C)C1c1ccccc1 (stereo not given)	31	0.7	-0.88	0.7	29
Cc1onc(-c2c(F)cccc2Cl)c1C(=O)N1CCc2ccccc21	63*	0.6	-0.99	0.4	40
Cc1c(C(=O)NCc2ccccn2)oc2ccccc12	8	1	0.11	0.9	-2
COc1ccc(C(=O)NCc2nnc(SCC(=O)Nc3cccc(C(F)(F)F)c3)o2)cc1OC	54*	1.2	-0.4	0.5	-18
CC(=O)Nc1ccc(NC(=O)CSC2=NCCS2)cc1	55*	0.2	0.78	0.4	81*
COc1cc(NC(=O)c2nccnc2C(=O)O)cc(OC)c1	6	1	-0.21	0.9	-1
O=C(CCCOc1ccccc1)Nc1nncs1	97*	0.2	-0.32	0	83*
O=C(c1cccc(Cl)c1)N(Cc1cccs1)C1CCS(=O)(=O)C1 (stereo not given)	32	1	0.95	0.7	0
O=C1c2ccccc2S(=O)(=O)N1CCOc1ccc(F)cc1	99*	0.4	-1.6	0	63*
CCCCn1nnnc1NCc1cccc(OC)c1OC	85*	0.4	-0.17	0.2	62*
CN(C)C(=O)N1CCCC(C(=O)NCc2ccccc2)C1 (stereo not given)	57*	1	0.74	0.4	0
C=CCn1c(SCC(=O)Nc2cc(C)ccc2C)nnc1-c1cnccn1	83*	1	0.52	0.2	3
Cc1cccc2cc(COC(=O)C3CCCCC3)c(=O)[nH]c12	10	1	0.7	0.9	-2
Oc1cccc(-c2nc3c4c(ncn3n2)-c2ccccc2CC42CCCC2)c1	-2	0.8	0.53	1	23
O=C(c1ccco1)N1CCN(C(=O)C2CCN(S(=O)(=O)c3cccs3)CC2)CC1	1	1	0.71	1	-3
O=C1CCN2C=Nc3cccc4ccc1c2c34	6	0.9	-8.5*	0.9	13
Cc1nc2nc(-c3cccnc3)[nH]n2c(=O)c1C	27	0.7	x	0.7	31
COc1cccc(C(=O)N2CCN(S(=O)(=O)Cc3ccccc3)CC2)c1OC	x	x	-0.27	x	x
CCOC(=O)c1ccc(COC(=O)c2nonc2N)cc1	28	0.6	-0.62	0.7	45
Cc1cc(=O)[nH]c(SCC(=O)Nc2ccc(Cl)cn2)n1	46	0.8	x	0.5	17
Cc1n[nH]c(C)c1S(=O)(=O)N1CCN(C2CCCCC2)CC1	1	0.7	-0.23	1	28
CN(Cc1ccccc1)C(=O)CCn1c(=O)oc2ccccc21	93*	1	-0.091	0.1	-4
CCN(CC)CCCNC(=O)C1CCC(=O)N(c2ccc(OC)cc2)C1c1ccc(F)cc1 (stereo not given)	-21	1.2	0.029	1.2	-20

Assay outcomes (PubChem)
